An excerpt weighted towards active compounds, which were near 1.1% of everything screened.
PriA SSB inh: K. pneumoniae PriA-SSBct interaction inhibition | AlphaScreen SSBct-PriA binding, biotinylated peptide | 0.6% of 430,000 active | inhibition, % at 33 µM; in the data active = inhibition mostly above about 37%, no sharp cut-off; inactive = mostly below about 20%;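 note: plate controls were negative control peptide for no effect and reference peptide for full effect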
Rv3671c inh: inhibitors of M. tuberculosis serine protease Rv3671c; P9WHR9; inhibition, % at 5.96 µM; 0.048% of 320,000 active; AID 2606; in the data active = inhibition above about 38%;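 note: extracellular domain of Rv3671c used as enzyme; 0% = enzyme with DMSO and 100% = no enzyme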
Mtb betalactam: beta-lactam sensitization of Mtb H37Rv; AID 434955; M. tuberculosis H37Rv growth with meropenem, percent inhibition; inhibition, % at 25 µM; 0.27% of 330,000 active;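 note: growth measured after seven days incubation then overnight dye step; 0% = bacteria only wells and 100% = bacteria with antibiotic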
RecA intein inh: Mtb RecA intein splicing inhibition | P9WHJ3 | cell-free RecA intein splicing, fluorescence | inhibition, % (no concentration beside the values) | 0.75% of 290,000 active | AID 2221; in the data active = inhibition above about 30%; inconclusive = no clear call, values can overlap the other calls;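 note: 0% = vehicle wells and 100% = reference inhibitor control wells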
Mtb UGM inh: Mtb UDP-galactopyranose mutase inhibition; P9WIQ1; purified UGM, fluorescence polarization probe displacement; inhibition, % at 10 µM; 0.06% of 320,000 active; AID 504406; in the data active = inhibition above about 10%, passing the limit was not always enough; inconclusive = no clear call, values can overlap the other calls
Target sequence (P9WIQ1 whole entry, looked up): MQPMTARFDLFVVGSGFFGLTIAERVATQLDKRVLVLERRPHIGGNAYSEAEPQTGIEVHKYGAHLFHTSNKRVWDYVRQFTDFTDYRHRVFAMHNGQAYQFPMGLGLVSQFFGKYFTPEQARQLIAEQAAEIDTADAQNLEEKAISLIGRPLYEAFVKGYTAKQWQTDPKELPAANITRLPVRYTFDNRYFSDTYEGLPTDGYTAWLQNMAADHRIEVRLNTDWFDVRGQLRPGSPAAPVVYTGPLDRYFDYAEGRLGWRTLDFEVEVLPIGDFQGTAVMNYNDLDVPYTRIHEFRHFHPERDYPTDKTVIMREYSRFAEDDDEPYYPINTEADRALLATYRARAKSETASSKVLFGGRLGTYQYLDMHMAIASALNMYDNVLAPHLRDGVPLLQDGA
GFP chromo cs: counter-screen: blocks GFP chromophore formation; shares compounds with RecA intein inh; cell-free GFP chromophore formation, fluorescence; EC50, µM; 83% of 2,100 active
Numbers without * were called inactive; ? = inconclusive; / = no result shown. Unless noted, the rule behind the calls is not given here.

SMILES | PriA SSB inh | Rv3671c inh | Mtb betalactam | RecA intein inh | Mtb UGM inh | GFP chromo cs
O=C(Nc1cccc(F)c1)N1CCC(c2ccccc2)CC1 | -7 | -12 | 4 | 38* | 2 | >38
CN(C)c1cccc(C(=O)Nc2cnn(CC3CCOCC3)c2)c1 | -7 | / | / | / | / | /
Cc1ccc(SCCC(=O)Nc2ccc3scnc3c2)cc1 | -1 | / | / | / | / | /
O=C(NN1C(=O)/C(=C/c2ccc(O)cc2)SC1=S)c1cccc(O)c1 | 7 | -55 | 10 | 7 | -16 | /
c1coc(-c2nnc(-c3ccco3)nn2)c1 | 4 | -23 | 1 | 58* | 0 | 9.1*
CCCc1cc(C(=O)OC)c(N2C(=O)C=CC2=O)s1 | 16 | / | / | / | / | /
Cc1cccc(C)c1-n1cccc1/C=C1\SC(=S)N(c2cccc(C(=O)O)c2)C1=O | 31 | -36 | 7 | 33* | 0 | 11*
O=C(Nc1ccccc1Cl)c1c(F)c(F)c(F)c(F)c1F | -4 | 7 | 99 | 3 | -1 | /
O=C(NCCCn1nc(-c2cccnc2)ccc1=O)c1ccc2c(c1)OCO2 | -17 | / | / | / | / | /
Cc1[nH]n(-c2ccccc2)c(=O)c1C(c1ccc(C(=O)O)cc1)c1c(C)[nH]n(-c2ccccc2)c1=O | 7 | -183 | 6 | 96* | -2 | 1.2*
COC(=O)c1cc(C)nc2c1C(=O)C(=O)C=C2N1CCOCC1 | -5 | -141 | -5 | 96* | 5 | 0.97*
N#C/C(=C\c1c(F)cccc1Cl)c1nn(-c2ccccc2)c(-n2cccc2)c1C#N | 0 | -17 | 11 | 46* | 3 | >38
CCCc1nnc(NC(=O)c2nc(S(=O)(=O)Cc3ccc(C)cc3)ncc2Cl)s1 | -8 | 2 | -1 | 85* | 0 | >38
COC(=O)CSC1=C(C#N)C(=O)NC(c2ccccc2)S1 (stereo unspecified) | -4 | -3 | -2 | 1 | 1 | /
N#Cc1ccc(-n2c(-c3ccccc3)nnc2-c2ccccc2)cc1C#N | -11 | -5 | 5 | 50* | -2 | 17*
CN1CCN(C(c2ccc(C(F)(F)F)cc2)c2cc(Cl)c3cccnc3c2O)CC1 (stereo unspecified) | 6 | 1 | -4 | 44* | 0 | 18*
Cc1ccc(C2=NN(C(=O)CCl)C(c3cccs3)C2)o1 (stereo unspecified) | 2 | -5 | 100 | 74* | -5 | 4.6*
Cn1cc(-c2ccco2)nc1CCNS(=O)(=O)c1ccccc1F | 2 | / | / | / | / | /
c1ccc2c(CN3CCCC3)ccc(CN3CCCC3)c2c1 | -3 | / | / | / | / | /
CCNC1=C(Cl)C(=O)c2ccccc2C1=O | 21 | -2 | 75 | 76* | 1 | 33*
COc1ccc(O)c(C(c2c(C)[nH][nH]c2=O)c2c(C)[nH][nH]c2=O)c1 | -4 | -27 | 2 | 92* | 0 | 3.8*
O=C1CN(C(=O)Cc2ccc3ccccc3c2)c2ccccc2N1 | -1 | / | / | / | / | /
Cc1cc(NC(=O)C2CCCN(S(=O)(=O)c3ccc(F)cc3)C2)on1 (stereo unspecified) | 4 | / | / | / | / | /
O=C(c1cc(F)c(F)cc1Cl)N1CCN(c2ccc([N+](=O)[O-])c3ncccc23)CC1 | -13 | -9 | -2 | 32* | 1 | 23*
COc1ccc(Br)c(C(=O)Nc2cnn(C[C@H]3COc4ccccc4O3)c2)c1 | -6 | / | / | / | / | /
SMILES | PriA SSB inh | Rv3671c inh | Mtb betalactam | RecA intein inh | Mtb UGM inh | GFP chromo cs
COC(=O)COc1ccc(C(c2c(C)[nH][nH]c2=O)c2c(C)[nH][nH]c2=O)cc1 | -7 | / | 5 | 98* | -1 | 0.69*
FC(F)(F)c1cccc(Oc2nc(-c3ccccc3)nnc2C(F)(F)F)c1 | -10 | 5 | 10 | 58* | -1 | 1.5*
O=C(O)c1cc(Nc2cc(Cl)c3nonc3c2[N+](=O)[O-])ccc1O | -8 | 9 | 9 | 97* | 0 | 1.9*
Cc1ccccc1CS(=O)(=O)c1snnc1C | -19 | -6 | -16 | 44* | -2 | >38
CCOC(=O)COc1cccc2c(=O)n(CC(=O)Nc3ccc4c(c3)OCO4)ccc12 | -10 | / | / | / | / | /
FC(F)(F)c1nnc(-c2ccccc2)nc1Sc1ccccc1 | -11 | 6 | 1 | 63* | 3 | 27*
COc1ccccc1OCC(=O)Nc1cc(-c2cccs2)nn1-c1nc(C)c(C)c(=O)[nH]1 | 7 | / | / | / | / | /
Cc1ccc(C)c(-n2cc(CNCCc3cnccn3)c(-c3ccccc3)n2)c1 | -5 | 0 | -8 | -3 | 0 | /
Cc1csc(N2CCCC2c2nc3cc(Cl)c(N4CCCCC4)cc3n2CCOCCO)n1 (stereo unspecified) | 12 | -1 | -7 | 1 | 1 | /
COc1cccc(CN2CCN(Cc3ccc(C#CC(C)(C)O)s3)CC2CCO)c1 (stereo unspecified) | 2 | 1 | -6 | 77* | -4 | >38
Cc1ccc(NC(=O)/C(C#N)=C\C2=Cc3ccccc3OC2)cc1 | 3 | / | / | / | / | /
COc1ccc(Nc2oc(COc3ccc(OC)cc3)nc2C#N)cc1 | 32 | -2 | -9 | 7 | 2 | /
Cc1csc(NC(=O)c2ccccc2[N+](=O)[O-])n1 | -4 | 10 | 3 | -1 | -1 | /
CCOC(=O)C1(CCOc2ccccc2)CCN(Cc2ccc(O)c(Cl)c2)CC1 | 11 | / | 83 | 43* | -2 | >38
COc1cccc2sc(N(CCCN(C)C)C(=O)CCOc3ccccc3)nc12 | -21 | / | / | / | / | /
O=[N+]([O-])c1ccc(C=Nn2c(CO)nc3ccccc32)s1 | 7 | / | / | / | / | /
Cc1ccccc1C(=O)NC1CCN(Cc2ccccc2)CC1 | 5 | -3 | 4 | 0 | 0 | /
CC(NC(=O)/C(C#N)=C/c1ccc([N+](=O)[O-])o1)c1ccccc1 (stereo unspecified) | -8 | -19 | 100 | 47* | 0 | >38
CC(C)c1[nH]nc2c1C(c1ccc(OC(=O)c3ccco3)cc1)C(C#N)=C(N)O2 (stereo unspecified) | 20 | -6 | 99 | 46* | -3 | 20*
CC1=NN(c2nc(C)cc(C)n2)C(=O)C1CCC(C)C (stereo unspecified) | -8 | 4 | -2 | 2 | -2 | /
O=C(NC1(O)C(=O)c2ccccc2C1=O)c1c(Cl)cccc1Cl | 23 | -129 | 62 | 34* | 3 | 36*
CC(=O)N1CC=C2C(C#N)=C(N)C(C#N)(C#N)C(CCc3ccccc3)C2C1 (stereo unspecified) | -4 | -5 | 10 | 19 | -2 | /
CCC(=O)NC(NC(=S)Nc1cccc2cccnc12)C(Cl)(Cl)Cl (stereo unspecified) | -2 | 4 | 1 | 0 | 2 | /
Cc1ccc(S(=O)(=O)c2c(N)n(CCC(C)C)c3nc4ccccc4nc23)cc1 | 10 | -49 | 0 | 85* | 0 | 11*
CCCc1[nH]nc2c1C(c1cccc(OC)c1)C(C#N)=C(N)O2 (stereo unspecified) | -6 | -13 | 4 | 42* | -3 | 38*
CCCCn1c(NC(=O)c2ccco2)c(S(=O)(=O)c2ccc(C)cc2)c2nc3ccccc3nc21 | -8 | / | / | 57* | / | ?
O=C(Nc1nc(-c2ccccc2)cs1)c1cc(Cl)ccc1[N+](=O)[O-] | 34 | / | / | / | / | /
O=C(O)c1ccc(NC2=C(N3CCOCC3)C(=O)c3ccccc3C2=O)cc1 | -7 | -105 | 9 | 4 | 1 | /
CC(C)Sc1ccc(CC(=O)Nc2nc3c(s2)COCC3)cc1 | -16 | / | / | / | / | /
